Measured values from PubChem BioAssay (Tox21).
Inconclusive results are not listed. The source made the active and inactive calls. Calls follow the shape of the dose curve; as a rule, active = well fitted activation curve with a large enough effect in the signal ratio in the repeat runs (not every such curve was filed as active); inconclusive = weak or mixed curves, or effect the other way; inactive = flat fitted curve, though single readings scatter; the % refers to the signal ratio.

Assay: qHTS assay to identify small molecule agonists of the endoplasmic reticulum stress response signaling pathway (AID 1159516)
Settings: ESRE-bla HeLa, ER stress beta-lactamase reporter, 5 h; series mostly up to 61 µM
Source text: National Center for Advancing Translational Sciences [NCATS]
NIH Chemical Genomics Center [NCGC]
U.S. Environmental Protection Agency [EPA]
National Institutes of Environmental Health Sciences [NIEHS]
National Toxicology Program [NTP]
U.S. Food and Drug Administration [FDA]
Endoplasmic Reticulum (ER) plays an important role in cellular signaling, protein folding/maturation, stress response, lipid biosynthesis, calcium storage and release etc. Under stress conditions, proteins in ER misfold or unfold, and leading to the expression of ER stress responsive genes. ER stress has been associated with a variety of pathophysiological conditions such as cancer, inflammation, neurodegenerative diseases, diabetes, ischemic heart disease etc. To identify the compounds that induce ER stress response, an ER stress reporter cell line, CellSensor ESRE-bla HeLa (Life Technologies, Carlsbad, CA) containing a beta-lactamase reporter gene under control of the Endoplasmic reticulum Stress Response Element (ESRE) was used to screen Tox21 10K compound library.
Tox21 Assay Protocol Summary:
ESRE-bla HeLa cells were dispensed at 1,500 cells/6 uL of assay medium per well into black wall/clear-bottom 1536-well plates using a Multidrop Combi (ThermoFisher Scientific, Waltham, MA) dispenser. After the assay plates were incubated at 37 C and 5% CO2 for an overnight, 23 nL of compounds dissolved in DMSO, positive controls or DMSO only was transferred to the assay plate by a Pintool station (Kalypsys, San Diego, CA). The assay plates were incubated at 37 C and 5% CO2 for 5 hr. One uL of LiveBLAzer B/G FRET substrate (Life Technologies) was added using a Flying Reagent Dispenser (Aurora Discovery, San Diego, CA) and the plates were incubated at room temperature for 2 hr. Fluorescence intensity (405 nm excitation, 460 nm and 530 nm emissions) was measured using an Envision plate reader (PerkinElmer, Shelton, CT).

| Structure (SMILES) | outcome |
| --- | --- |
| COc1ccc2c(C(=O)c3ccc(Cl)cc3)c(C)n(CC(=O)O)c2c1 | inactive |
| NCCOS(=O)(=O)O | inactive |
| CCC(C)(C#N)N=NC(C)(C#N)CC (stereo not given) | inactive |
| O=c1[nH]c2ccccc2n1C1CCNCC1 | inactive |
| C/C=C/CC#N | inactive |
| NNCc1ccccc1 | inactive |
| CCOC(=O)COc1ccc(Cl)cc1Cl | inactive |
| C=CC=O | inactive |
| CC1NCCOC1c1ccccc1 (stereo not given) | inactive |
| C=C1C[C@@H]2[C@H](CC[C@]3(C)C(=O)CC[C@@H]23)[C@@]2(C)C=CC(=O)C=C12 | inactive |
| CCOC(=O)CCl | inactive |
| C#CC(C)(C)O | inactive |
| O=C(O)c1c(Cl)ccc2cc(Cl)cnc12 | inactive |
| O=C(O)CBr | inactive |
| CCOC(=O)NC(C)(C)Cc1ccc(Cl)cc1 | inactive |
| NCC1(CC(=O)O)CCCCC1 | inactive |
| CCOP(=S)(OCC)SCCl | inactive |
| Cc1ccc(-c2nc3ccc(C)cn3c2CC(=O)N(C)C)cc1 | inactive |
| COC1=CC(=O)O[C@@H](/C=C/c2ccccc2)C1 | inactive |
| Clc1nc(Cl)nc(Nc2ccccc2Cl)n1 | inactive |

| Structure (SMILES) | outcome |
| --- | --- |
| CC(C)(N)Cc1ccccc1Cl | inactive |
| Clc1ccc(C(Cl)(Cl)Cl)cn1 | inactive |
| CCCC(C)(COC(N)=O)COC(N)=O | inactive |
| CNC(=O)O/N=C(/CSC)C(C)(C)C | inactive |
| O=C(Cl)C(Cl)Cl | inactive |
| Oc1ccc(Cc2ccc(O)cc2)cc1 | inactive |
| O=C1CCCCC1Cl (stereo not given) | inactive |
| CN(CCO)CCO | inactive |
| CCC(=O)OC1(c2ccccc2)CCN(C)CC1 | inactive |
| ClCCCCl | inactive |
| Cc1cc(OC(=O)N(C)C)nn1C(=O)N(C)C | inactive |
| CCCN1CCC[C@@H]2Cc3[nH]ncc3C[C@H]21 | inactive |
| O=C(O)C(Br)(Br)Br | inactive |
| CCN[C@H](C)Cc1cccc(C(F)(F)F)c1 | inactive |
| CCC1(c2ccccc2)C(=O)N(COC)C(=O)N(COC)C1=O | inactive |
| CCCC(C)C1(CC)C(=O)N=C(S)NC1=O (stereo not given) | inactive |
| C=CCCC#N | inactive |
| CC(C)(C)C(=O)Cl | inactive |
| COc1ccc(CN2CCNCC2)c(OC)c1OC | inactive |
| BrCC1CO1 (stereo not given) | inactive |
